# Measured values published in the supplement of paper PMC8728848.
# The full list was thinned out, with the strongest signals kept by preference.
# B1: Surfactant Protein D (Human); Neck + Carbohydrate Recognition Domain (NCRD) (Homo sapiens) (protein)
# chain: MLLFLLSALVLLTQPLGYLEAEMKTYSHRTMPSACTLVMCSSVESGLPGRDRDGREGPRGEKGDPGLPGAAGQAGMPGQAGPVGPKGDNGSVGEPGPKGDTGPSGPPGPPGVPGPAGREGALGKQGNIGPQGKPGPKGEAGPKGEVGAPGMQGSAGARGLAGPKGERGVPGERGVPGNTGAAGSAGAMGPQGSPGARGPPGLKGDKGIPGDKGAKGESGLPDVASLRQQVEALQGQVQHLQAAFSQYKKVELFPNGQSVGEKIFKTAQFVKPFTEAQLLCTQAGGQLASPRSAAENAALQQLVVAKNEAAFLSMTDSKTEGKFTYPTGESLVYSNWAPGEPNDDGGSEDCVEIFTNGKWNDRACGEARLVVCEF
# Legend:
# Assay in all cases: glycan array binding signal (z-score within array); higher = stronger binding
# Settings in all cases: glycan notation: IUPAC condensed, linker removed; mutation: K348A
# [1] = biological target: Fuc(a1-2)Gal(b1-4)GlcNAc
# Method in brief: (§1)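 Glycan array binding is given as a within-array Z-score, which can be read as non-binding when negative. The arrays, 3228 of them, came from the Consortium for Functional Glycomics database and were retained only where the protein sequence was available. Z-scores were averaged across arrays of the same protein sequence at different concentrations or buffers and across linkers.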
# [2] = biological target: Fuc(a1-2)Gal(b1-4)[Fuc(a1-3)]GlcNAc(b1-3)Gal(b1-4)[Fuc(a1-3)]GlcNAc(b1-3)Gal(b1-4)[Fuc(a1-3)]GlcNAc
# Method in brief: as §1
# [3] = biological target: Fuc(a1-2)[Gal(a1-3)]Gal(b1-4)[Fuc(a1-3)]GlcNAc
# Method in brief: as §1
# [4] = biological target: Fuc(a1-2)[GalNAc(a1-4)]Gal(b1-4)GlcNAc
# Method in brief: as §1
# [5] = biological target: Fuc(a1-3)GlcNAc
# Method in brief: as §1
# [6] = biological target: Fuc(a1-3)[Gal(b1-4)]GlcNAc(b1-2)Man(a1-3)[Fuc(a1-3)[Gal(b1-4)]GlcNAc(b1-2)Man(a1-6)]Man(b1-4)GlcNAc(b1-4)GlcNAc
# Method in brief: as §1
# [7] = biological target: Fuc(a1-3)[Gal(b1-4)]GlcNAc(b1-4)Gal(b1-4)[Fuc(a1-3)]GlcNAc
# Method in brief: as §1
# [8] = biological target: Fuc(a1-3)[Gal(b1-4)]GlcNAc6S
# Method in brief: as §1
# [9] = biological target: Gal(b1-3)[Neu5Ac(b2-6)]GalNAc
# Method in brief: as §1
# [10] = biological target: Gal(b1-4)GalNAc(a1-3)[Fuc(a1-2)]Gal(b1-4)GlcNAc
# Method in brief: as §1
# [11] = biological target: Gal(b1-4)GlcNAc(b1-3)[Gal(b1-4)GlcNAc(b1-6)]Gal(b1-4)GlcNAc
# Method in brief: as §1
# [12] = biological target: Gal(b1-4)GlcNAc(b1-6)GalNAc
# Method in brief: as §1
# [13] = biological target: GalNAc(b1-4)GlcNAc
# Method in brief: as §1
# [14] = biological target: Glc(a1-4)Glc
# Method in brief: as §1
# [15] = biological target: Glc(b1-4)Glc
# Method in brief: as §1
# [16] = biological target: GlcNAc(b1-3)[GlcNAc(b1-6)]Gal(b1-4)GlcNAc
# Method in brief: as §1
# [17] = biological target: Man(a1-2)Man(a1-2)Man(a1-6)[Man(a1-3)]Man
# Method in brief: as §1
# [18] = biological target: Man(a1-2)Man(a1-3)[Man(a1-2)Man(a1-6)]Man
# Method in brief: as §1
# [19] = biological target: Man(a1-2)Man(a1-3)[Man(a1-2)Man(a1-6)]Man(a1-6)[Man(a1-2)Man(a1-2)Man(a1-3)]Man
# Method in brief: as §1
# [20] = biological target: Man(a1-3)[Man(a1-6)]Man(a1-6)[Man(a1-2)Man(a1-3)]Man(b1-4)GlcNAc(b1-4)GlcNAc
# Method in brief: as §1
# [21] = biological target: Man(a1-3)[Man(a1-6)]Man(a1-6)[Man(a1-3)]Man
# Method in brief: as §1
# [22] = biological target: Neu5Ac(a2-3)Gal(b1-3)GalNAc(b1-4)[Neu5Ac(a2-3)]Gal(b1-4)Glc
# Method in brief: as §1
# [23] = biological target: Neu5Ac(a2-3)Gal(b1-3)[Fuc(a1-4)]GlcNAc(b1-3)Gal(b1-4)[Fuc(a1-3)]GlcNAc
# Method in brief: as §1
# [24] = biological target: Neu5Ac(a2-3)Gal(b1-4)[Fuc(a1-3)]GlcNAc(b1-3)Gal
# Method in brief: as §1
# [25] = biological target: Neu5Ac(a2-3)Gal(b1-4)[Fuc(a1-3)]GlcNAc(b1-6)[Gal(b1-3)]GalNAc
# Method in brief: as §1
# [26] = biological target: Neu5Ac(a2-6)Gal(b1-4)Glc
# Method in brief: as §1
# [27] = biological target: Neu5Gc(a2-3)Gal(b1-3)[Fuc(a1-4)]GlcNAc
# Method in brief: as §1
binder,measurement,setting,value
B1,glycan array binding signal (z-score),[1],-0.173
same,glycan array binding signal (z-score),[2],-0.151
same,glycan array binding signal (z-score),[3],-0.148
same,glycan array binding signal (z-score),[4],-0.151
same,glycan array binding signal (z-score),[5],-0.116
same,glycan array binding signal (z-score),[6],-0.176
same,glycan array binding signal (z-score),[7],-0.134
same,glycan array binding signal (z-score),[8],-0.17
same,glycan array binding signal (z-score),[9],-0.09
same,glycan array binding signal (z-score),[10],-0.175
same,glycan array binding signal (z-score),[11],-0.175
same,glycan array binding signal (z-score),[12],-0.173
same,glycan array binding signal (z-score),[13],-0.165
same,glycan array binding signal (z-score),[14],-0.171
same,glycan array binding signal (z-score),[15],-0.16
same,glycan array binding signal (z-score),[16],-0.177
same,glycan array binding signal (z-score),[17],8.57
same,glycan array binding signal (z-score),[18],7.38
same,glycan array binding signal (z-score),[19],8.69
same,glycan array binding signal (z-score),[20],6.04
same,glycan array binding signal (z-score),[21],6.52
same,glycan array binding signal (z-score),[22],-0.156
same,glycan array binding signal (z-score),[23],0.451
same,glycan array binding signal (z-score),[24],-0.173
same,glycan array binding signal (z-score),[25],-0.015
same,glycan array binding signal (z-score),[26],-0.17
same,glycan array binding signal (z-score),[27],-0.149
